According to PubChem BioAssay (Tox21):
Records with an inconclusive call do not appear. Activity calls are given as the source filed them. Unless noted, the call rests on the fitted dose curve; in most records, active means well fitted curve in the direction sought with a large enough effect in the repeat runs; inconclusive means weak or mixed curves; inactive means flat fitted curve, though single readings scatter.

How the values were obtained:
[1] = qHTS assay to test for compound auto fluorescence at 535 nm (green) in HEK293 cells (AID 720680)
[2] = qHTS assay to test for compound auto fluorescence at 460 nm (blue) in HEK293 cell free culture (AID 720681)
Outline: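 Test compounds were pinned into cell-free culture medium (DMEM with 10% FBS) and fluorescence was read directly at Ex/Em 405/460 nm. Signals were expressed as fluorescence equivalents of triamterene, with DMSO vehicle as control.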

[3] = qHTS assay to test for compound auto fluorescence at 535 nm (green) in HEK293 cell free culture (AID 720682)
Outline: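 Using fluorescein as calibrant, autofluorescence was quantified at 485/535 nm in cell-free DMEM containing 10% FBS after pintool addition of compound or vehicle.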

[4] = qHTS assay to test for compound auto fluorescence at 590 nm (red) in HEK293 cell free culture (AID 720683)
Outline: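 Tox21 10K library compounds were pinned into cell-free DMEM with 10% FBS and fluorescence was read at excitation 540 nm. Activity is expressed as Rose Bengal sodium equivalency.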

[5] = qHTS assay to test for compound auto fluorescence at 590 nm (red) in HepG2 cell free culture (AID 720684)
Outline: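 Measured in medium alone (MEM containing 10% FBS) following pintool addition of compound; emission at 590 nm with 540 nm excitation, referenced to Rose Bengal sodium.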

[6] = qHTS assay to test for compound auto fluorescence at 460 nm (blue) in HepG2 cell free culture (AID 720685)
Outline: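 Compound (23 nL) or DMSO pinned into cell-free MEM with 10% FBS; blue fluorescence read at 405/460 nm excitation/emission, expressed as auto-fluorescence equivalency to triamterene.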

[7] = qHTS assay to test for compound auto fluorescence at 535 nm (green) in HepG2 cell free culture (AID 720686)
[8] = qHTS assay to test for compound auto fluorescence at 460 nm (blue) in HepG2 cells (AID 720687)
Outline: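 Cells (2,000/well in MEM with 10% FBS) attached overnight at 37 C, then were exposed to compound or DMSO for 1 hr at 37 C, 5% CO2. Fluorescence read at Ex/Em 405/460 nm, expressed as triamterene-equivalent signal.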

[9] = molecular target: Glucocorticoid receptor (Homo sapiens) (UniProt P04150); assay: qHTS assay to identify small molecule agonists of the glucocorticoid receptor (GR) signaling pathway (AID 720691; active means well fitted activation curve with a large enough effect in the signal ratio in the repeat runs, not every such curve was filed as active; the % refers to the signal ratio)
Glucocorticoid receptor (Homo sapiens), sequence (P04150 whole entry, looked up): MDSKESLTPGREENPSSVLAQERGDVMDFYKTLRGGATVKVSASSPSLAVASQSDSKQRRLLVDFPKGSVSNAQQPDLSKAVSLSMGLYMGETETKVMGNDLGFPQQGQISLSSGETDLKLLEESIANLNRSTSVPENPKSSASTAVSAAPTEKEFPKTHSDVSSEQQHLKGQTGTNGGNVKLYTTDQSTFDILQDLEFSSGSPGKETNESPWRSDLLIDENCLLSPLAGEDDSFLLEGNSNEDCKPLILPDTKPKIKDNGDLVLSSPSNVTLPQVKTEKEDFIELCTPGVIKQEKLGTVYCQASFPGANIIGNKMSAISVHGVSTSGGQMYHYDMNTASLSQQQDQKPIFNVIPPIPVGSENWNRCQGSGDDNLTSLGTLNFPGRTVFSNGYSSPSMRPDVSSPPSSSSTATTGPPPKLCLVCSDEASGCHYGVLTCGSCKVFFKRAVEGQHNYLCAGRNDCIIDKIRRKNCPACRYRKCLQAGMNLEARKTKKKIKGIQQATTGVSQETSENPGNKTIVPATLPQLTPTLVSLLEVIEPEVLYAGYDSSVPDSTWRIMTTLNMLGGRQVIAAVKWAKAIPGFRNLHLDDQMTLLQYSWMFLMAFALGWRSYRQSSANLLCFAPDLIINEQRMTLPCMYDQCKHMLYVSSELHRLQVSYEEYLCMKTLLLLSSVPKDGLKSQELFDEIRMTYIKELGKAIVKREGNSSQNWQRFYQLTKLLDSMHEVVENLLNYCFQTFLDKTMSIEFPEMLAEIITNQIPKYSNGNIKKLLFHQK
Outline: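 Fluorescence intensity from LiveBLAzer B/G FRET substrate (2 h, room temperature) reports beta-lactamase expression driven by the glucocorticoid response element in GR-bla HeLa cells after 18 h compound exposure at 37 C.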

[10] = molecular target: Glucocorticoid receptor (Homo sapiens) (UniProt P04150); assay: qHTS assay to identify small molecule antagonists of the glucocorticoid receptor (GR) signaling pathway (AID 720692; active means well fitted inhibition curve with a large enough effect in the signal ratio in the repeat runs, not every such curve was filed as active; the % refers to the signal ratio)
Outline: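 HeLa GR-bla cells; cmpd + dex 5 nM final, 18 h 37 C; LiveBLAzer B/G FRET substrate 2 h RT; fluorescence intensity read. Antagonist mode, qHTS.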
On the % scale 0 is the no-effect control and ±100 the full control effect.

O=C(O)CCSSCCC(=O)O
inactive: outcome [1] | outcome [2] | outcome [3] | outcome [4] | outcome [5] | outcome [6] | outcome [7] | outcome [8] | Potency [9] | outcome [10]

OC[C@H](Cc1cccc(O)c1)[C@H](CO)Cc1cccc(O)c1
inactive: outcome [1] | outcome [2] | outcome [3] | outcome [4] | outcome [5] | outcome [6] | outcome [7] | outcome [8] | Potency [9] | outcome [10]

C[Si](C)=O
inactive: fluorescence, % of fluorescein [1] 0.04% [at 9.17 µM] | fluorescence, % of fluorescent control [2] -0.225% [at 9.17 µM] | activity change [3] -0.0646% [at 9.17 µM] | fluorescence, % of fluorescent control [4] -0.414% [at 9.17 µM] | fluorescence, % of Rose Bengal [5] -0.0951% [at 9.17 µM] | fluorescence, % of fluorescent control [6] -0.0659% [at 9.17 µM] | fluorescence, % of fluorescein control [7] 0.113% [at 9.17 µM] | fluorescence, % of fluorescent control [8] -0.132% [at 9.17 µM] | activation [9] 1.09% [at 6.9 µM] | activity change, negative = inhibition [10] 3.35% [at 7.04 µM]

Cc1cccc(C)c1NC(=O)c1ccccc1C(=O)O
inactive: outcome [1] | outcome [2] | outcome [3] | outcome [4] | outcome [5] | outcome [6] | outcome [7] | outcome [8] | Potency [9] | outcome [10]

C=C(C)C(=O)OCCNC(C)(C)C
inactive: outcome [1] | outcome [2] | outcome [3] | outcome [4] | outcome [5] | outcome [6] | outcome [7] | outcome [8] | Potency [9] | outcome [10]

CC(C(=O)O)c1ccc2c(c1)CC(=O)c1ccccc1S2 (stereo not given)
inactive: outcome [1] | outcome [2] | outcome [3] | outcome [4] | outcome [5] | outcome [6] | outcome [7] | outcome [8] | Potency [9] | outcome [10]

On1nnc2ccccc21
inactive: outcome [1] | outcome [2] | outcome [3] | outcome [4] | outcome [5] | outcome [6] | outcome [7] | outcome [8] | Potency [9] | outcome [10]

C[C@@H](Oc1ccc(CNC(=O)c2cccnc2Oc2ccc3c(c2)OCO3)c(F)c1)C(=O)O
inactive: outcome [1] | outcome [2] | outcome [3] | outcome [4] | outcome [5] | outcome [6] | outcome [7] | outcome [8] | Potency [9] | outcome [10]

Cc1cc(Cl)c(C)cc1Cl
inactive: outcome [1] | outcome [2] | outcome [3] | outcome [4] | outcome [5] | outcome [6] | outcome [7] | outcome [8] | Potency [9] | outcome [10]

C=COCCOCCOCCOC=C
inactive: outcome [1] | outcome [2] | outcome [3] | outcome [4] | outcome [5] | outcome [6] | outcome [7] | outcome [8] | Potency [9] | outcome [10]

COc1cc(NS(=O)(=O)c2ccc(N)cc2)nc(OC)n1
inactive: fluorescence, % of fluorescein [1] 0.0037% [at 18.6 µM] | fluorescence, % of fluorescent control [2] 0.0589% [at 18.6 µM] | activity change [3] -0.0247% [at 18.6 µM] | fluorescence, % of fluorescent control [4] 0.0115% [at 18.6 µM] | fluorescence, % of Rose Bengal [5] 0.441% [at 18.6 µM] | fluorescence, % of fluorescent control [6] -0.0655% [at 18.6 µM] | fluorescence, % of fluorescein control [7] -0.0376% [at 18.6 µM] | fluorescence, % of fluorescent control [8] 0.0701% [at 18.6 µM] | Potency [9] | outcome [10]

Nc1ccc([N+](=O)[O-])c(N)c1
inactive: outcome [1] | outcome [2] | outcome [3] | outcome [4] | outcome [5] | outcome [6] | outcome [7] | outcome [8] | Potency [9] | outcome [10]

COc1ccc2c(c1OC)C(=O)O[C@@H]2[C@H]1c2c(cc3c(c2OC)OCO3)CCN1C
inactive: outcome [1] | outcome [2] | outcome [3] | outcome [4] | outcome [5] | outcome [6] | outcome [7] | outcome [8] | Potency [9] | outcome [10]

Cc1nc2n(c(=O)c1CCN1CCC(c3noc4cc(F)ccc34)CC1)CCC[C@H]2O
inactive: outcome [1] | outcome [2] | outcome [3] | outcome [4] | outcome [5] | outcome [6] | outcome [7] | outcome [8] | Potency [9] | outcome [10]

CC[C@H](C)C(=O)O[C@H]1C[C@H](O)C=C2C=C[C@H](C)[C@H](CC[C@@H](O)C[C@@H](O)CC(=O)O)[C@H]21
inactive: outcome [1] | outcome [2] | outcome [3] | outcome [4] | outcome [5] | outcome [6] | outcome [7] | outcome [8] | Potency [9] | outcome [10]

CCCCCCCCCC(C)=O
inactive: outcome [1] | outcome [2] | outcome [3] | outcome [4] | outcome [5] | outcome [6] | outcome [7] | outcome [8] | Potency [9] | outcome [10]

COc1cc(N)ccc1C
inactive: outcome [1] | outcome [2] | outcome [3] | outcome [4] | outcome [5] | outcome [6] | outcome [7] | outcome [8] | Potency [9] | outcome [10]
